Experimental data as given in PubChem BioAssay (NCI).
The panel holds about 79,000 compounds, 15% with a hit somewhere; the sample as a whole holds those more often. Cut-off read from the data, not from the text of the source: active = growth inhibition above about 70%; inactive = the rest.

Tests used:
[1] = NCI Yeast Anticancer Drug Screen. Data for the rad50 strain (AID 155);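 note: 0% = growth of vehicle-only cultures of the same strain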; conditions: S. cerevisiae rad50 strain growth inhibition; at 50.0 µM; active compounds read high
Summary of the method: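 Readout: growth inhibition relative to vehicle-treated cultures. Compound exposure was carried out in a genetically defined yeast strain deficient in DNA damage repair.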

[2] = NCI Yeast Anticancer Drug Screen. Data for the mec2-1 strain (AID 157); conditions: S. cerevisiae mec2-1 strain, at 50.0 µM, active compounds read high
Summary of the method: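 Test agents were screened against the mec2-1 yeast strain, with defined DNA repair or cell cycle alteration. Growth was scored as inhibition against vehicle-only controls.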

[3] = NCI Yeast Anticancer Drug Screen. Data for the sgs1 mgt1 strain (AID 161);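 note: 0% = growth of cultures given vehicle only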; conditions: S. cerevisiae sgs1 mgt1 strain, at 50.0 µM, active compounds read high
Summary of the method: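 Mutant yeast exposed to compound; growth scored against vehicle-only wells.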

[4] = NCI Yeast Anticancer Drug Screen. Data for the cln2 rad14 strain (AID 165);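 note: 0% = growth equal to vehicle treated cultures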; conditions: S. cerevisiae cln2 rad14 strain, at 50.0 µM, active compounds read high
Summary of the method: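 Growth of compound-exposed yeast (cln2 rad14 genotype) measured and expressed as inhibition relative to vehicle.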

[5] = NCI Yeast Anticancer Drug Screen. Data for the bub3 strain (AID 167); conditions: S. cerevisiae bub3 mutant strain, at 50.0 µM, active compounds read high
Summary of the method: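 Readout: yeast growth inhibition, expressed relative to vehicle-only wells. The test organism is a mutant strain from a panel with lesions in DNA repair or checkpoint genes.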

[6] = NCI Yeast Anticancer Drug Screen. Data for the mlh1 rad18 strain (AID 175); conditions: S. cerevisiae mlh1 rad18 strain growth inhibition; at 50.0 µM; active compounds read high
Summary of the method: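 In this whole-cell yeast screen, a strain with altered DNA damage repair is challenged with compound, and its growth is measured against matched vehicle-treated controls.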

Measured: growth inhibition

O=C(Oc1ccccc1)N1CCCSC1=S
inactive: [1] 19.4% | [2] -14.3% | [3] 5.35% | [4] 31.4% | [5] 16.2% | [6] 51.2%

OC(CCN1CC2CCC(CC2)C1)(Cc1ccccc1)c1ccc(F)cc1 (configuration not stated)
inactive: [1] -3.8% | [2] -7.9% | [3] 23.1% | [4] -5.15% | [5] 22.6% | [6] -7.25%

C=C1C(=O)OC2C1C(=O)C/C(C)=C/CCC1(C)OC21 (configuration not stated)
inactive: [1] 35.6% | [2] 52% | [3] 63.2% | [4] 34% | [5] 66% | [6] 9.95%

CCCC1OC(C2CC=CCC2C)OCC1CC (configuration not stated)
inactive: [1] -9.25% | [2] 6.55% | [3] 2.95% | [4] -17.9% | [5] -3.45% | [6] -46%

CCOCCOC(=O)c1ccc(C(N)=NC)cc1
inactive: [1] 12.6% | [2] -1.2% | [3] 5.2% | [4] -8.15% | [5] 6.05% | [6] 5.8%

OCC1OC(c2scc3c(=S)nc[nH]c23)C(O)C1O (configuration not stated)
inactive: [1] -5.9% | [2] -13.7% | [3] -9.45% | [4] 19.6% | [5] 12.6% | [6] -11.2%

Cc1cc(S(N)(=O)=O)c2ncccc2c1
inactive: [1] 1.8% | [2] -3.5% | [3] 2.35% | [4] -33.1% | [5] -8.4% | [6] -3.2%

CC(=O)NC1c2ccccc2CCC1OC(C)=O (configuration not stated)
inactive: [1] -16.4% | [2] -8.05% | [3] 22.9% | [4] -1.8% | [5] -8.55% | [6] -34.8%

COc1ccc2ccccc2c1C=O
inactive: [1] 33.5% | [2] 23% | [3] 40.1% | [4] -16.2% | [5] 5.45% | [6] 47.8%

CCOC(=O)c1c(O)csc1C
inactive: [1] -7.75% | [2] -6.35% | [3] -7.45% | [4] -14.2% | [5] -6.05% | [6] -8.15%

CCCCCC/C(C)=C/CCC(C)=O
inactive: [1] 12.4% | [2] 4.15% | [3] 14.8% | [4] 11.3% | [5] 4.7% | [6] -0.25%

COc1ccc2nc3cc(Cl)ccc3c(Sc3ccc(NC(C)=O)cc3)c2c1
inactive: [1] 22.1% | [2] -5% | [3] -2.5% | [4] 11.3% | [5] 11.3% | [6] 9.1%

Nc1cc(S(N)(=O)=O)ccc1O
inactive: [1] 10.3% | [2] -11.6% | [3] -21.9% | [4] -10.6% | [5] -12% | [6] 12.4%

Cc1cc(S(=O)(=O)Nc2n[nH]c(N)n2)c(SCC(=O)O)cc1Cl
inactive: [1] -2.5% | [2] -0.3% | [3] -27.6% | [4] 8.55% | [5] 1.85% | [6] 18.9%

CCCCCCCC(NC(C)=O)(C(=O)OCC)C(=O)OCC
inactive: [1] -9.25% | [2] -19.1% | [3] -4.55% | [4] -29.9% | [5] 6.75% | [6] -28.8%

CC1=C/C(=N\NC(N)=S)C(C(O)(C(F)(F)F)C(F)(F)F)C(C)(C)C1 (configuration not stated)
inactive: [1] 65.9% | [2] 30.6% | [3] 47% | [4] 20.2% | [5] 41.5% | [6] 59.8%

O=C1NN=C(C(O)c2ccccc2)C1(O)c1ccccc1 (configuration not stated)
inactive: [1] 8.3% | [2] -6.25% | [3] -0.65% | [4] 0.2% | [5] 2.5% | [6] 17.8%

CC(c1ccccc1)n1cnc2c(Cl)ncnc21 (configuration not stated)
inactive: [1] 5% | [2] -16.7% | [3] 5.05% | [4] -0.5% | [5] 6.3% | [6] -17.2%

CC1(C)OC(C(F)(F)F)(C(F)(F)F)c2cc(C(C)(C)C)ccc2S1
inactive: [1] -26.9% | [2] -29.8% | [3] -12.7% | [4] -35.4% | [5] -1% | [6] -9.95%

O=C(O)CC(C(=O)O)C1c2ccccc2-c2ccccc21 (configuration not stated)
inactive: [1] -0.1% | [2] -27.2% | [3] -40.4% | [4] -17.2% | [5] -49.2% | [6] 3.6%

CNc1nc(C(F)(F)F)nc(Cl)c1N
inactive: [1] 10% | [2] 2.5% | [3] 13.4% | [4] -7.95% | [5] 15.3% | [6] 7.4%

Nc1ccc(S(=O)(=O)c2cnc(N)s2)cc1
inactive: [1] -4% | [2] 4.25% | [3] 27.8% | [4] -3.25% | [5] -11.2% | [6] 11.4%

CCCC(=O)OCC1OC(n2ccc(N)nc2=O)C(OC(=O)CCC)C1OC(=O)CCC (configuration not stated)
inactive: [1] 18.6% | [2] -22.4% | [3] 36.3% | [4] 17.8% | [5] 10.6% | [6] 8.2%

CCOC(=O)C1=C(C)N(Cc2ccccc2)C(C)=C(C(=O)OCC)C1c1ccccc1O
inactive: [1] 20.5% | [2] 28.2% | [3] 20.1% | [4] 17.6% | [5] 30.8% | [6] 18.6%

COc1ccc(-c2cc(=O)c3cccc(CC(=O)O)c3o2)cc1
inactive: [1] 8.2% | [2] 11.7% | [3] -0.3% | [4] 31.1% | [5] 2.05% | [6] 18.4%

C=CCOc1cc2c(cc1Cc1cc(OC)c(OC)c(OC)c1)OCO2
inactive: [1] 22.9% | [2] -20.8% | [3] 49.6% | [4] 9.85% | [5] 37.6% | [6] 55.2%

COc1ccc(Cl)cc1NC(C)=O
inactive: [1] 5.1% | [2] 8.1% | [3] 5.2% | [4] 7.25% | [5] 3.7% | [6] -7.65%

CC1(CC2(C)SCCCS2)SCCCS1
inactive: [1] -1.1% | [2] -7.55% | [3] 10.7% | [4] -2.35% | [5] -5.8% | [6] 7.8%

CC(C)(C)NC1=NCCNC(c2ccccc2)=C1
inactive: [1] -33.5% | [2] -52.2% | [3] -19.4% | [4] -4.65% | [5] -30.8% | [6] -23.9%

O=C(CSc1c2ccccc2nc2ccccc12)Nc1ccccc1-c1ccccc1NC(=O)CSc1c2ccccc2nc2ccccc12
inactive: [1] 27.4% | [2] 9.75% | [3] 18.6% | [4] 6.9% | [5] 19% | [6] 34.5%

O=[N+]([O-])c1ccc(S(=O)(=O)N/N=C\c2cc([N+](=O)[O-])ccc2O)cc1
inactive: [1] 11.8% | [2] -1.4% | [3] 11.2% | [4] -35.2% | [5] 1.55% | [6] 26.6%

Cc1ccc([N+](=O)[O-])c2c(NCCCN(C)C)ccnc12
inactive: [1] 42.2% | [2] 16.1% | [3] 20% | [4] 4.7% | [5] 13.2% | [6] 49.2%

Fc1c(F)c(F)c(SN=S=Nc2ccccc2)c(F)c1F
inactive: [1] 13.4% | [2] 12.1% | [3] 13.3% | [4] -1.35% | [5] 15.1% | [6] 26.9%

COc1cccc(N)c1
inactive: [1] 4.6% | [2] -11.8% | [3] -6.65% | [4] -2.75% | [5] -4.95% | [6] -10.2%

CC(=O)N(C)c1ccc(NC(=O)Nc2c(C)cccc2C)cc1
inactive: [1] 6.55% | [2] 10% | [3] 10.7% | [4] 4.85% | [5] 19.6% | [6] 15.6%

CC(C)CNC(=S)N/N=C/C=C/c1ccc([N+](=O)[O-])cc1
inactive: [1] 4.2% | [2] 10.4% | [3] 23.4% | [4] -16.7% | [5] 2.7% | [6] 23.3%

CN(C)CCCNc1nnc(NCCCN(C)C)c2[nH]cnc12
inactive: [1] -3.2% | [2] -4.2% | [3] 7.85% | [4] -24.9% | [5] 6.5% | [6] -4.35%

CN(C)c1ncnc2ncn(C3OC(CO)C(O)C3O)c12 (configuration not stated)
inactive: [1] 67.6% | [2] 46.6% | [3] 60.2% | [4] 7.3% | [5] -13.2% | [6] 61.7%

C=C1C(=O)O[C@H]2[C@H]1[C@H](OC(=O)/C(C)=C\C)CC(=C)[C@@H]1[C@H](O)[C@H]3O[C@@]3(C)[C@@]12O
inactive: [1] 3.85% | [2] -14.8% | [3] 21.2% | [4] 5.25% | [5] -5.95% | [6] -18%

CC(=O)C1CCC(C)(O)CC1=O (configuration not stated)
inactive: [1] -0.6% | [2] -18% | [3] -14.5% | [4] -9.35% | [5] -8.4% | [6] -3.65%

CC(C)C1CCC2(C)C(CCC3C4(C)CCCC32OC4)C1 (configuration not stated)
inactive: [1] -20.5% | [2] 1.35% | [3] 0.75% | [4] -25.1% | [5] 48% | [6] 11.4%

CC1=C(O)C(=O)C2C(=O)C1C1Cc3ccccc3C21 (configuration not stated)
inactive: [1] -21.1% | [2] -2.05% | [3] -24.6% | [4] -3.2% | [5] -2.1% | [6] -17.6%
